HCMV inh – inhibitors of human cytomegalovirus. HFF cells, HCMV-luciferase reporter, 72 h; hits give low values. AID 1259415. activity change, negative = inhibition, % at 57.5 µM. 410,000 compounds, 4.5% hits; in the data active = activity change below about -60%; inconclusive = no clear call, values can overlap the other calls; inactive = above about -39%; note: % is set by controls: 0 for no effect and ±100 for the full control effect
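Human foreskin fibroblasts infected with luciferase-reporter HCMV at MOI 1 PFU/cell, compounds at two doses. Luciferase measured 72 h post infection; normalized to buffer-only basal and Salinomycin (10uM) controls.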
HCV inh – HCV inhibition. 340,000 compounds, 3.4% hits. Huh7.5.1 HCVcc-Cre infection, luciferase reporter, 44 h. Potency, µM (series often up to 41.8 µM), for inactives: top-dose activity change, negative = inhibition, hits mostly inhibitors; note: potency is the fitted concentration of half-maximal effect; % is set by controls: 0 for no effect and ±100 for the full control effect
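Antiviral activity was scored by luciferase reporter output from cells infected with HCVcc-Cre (~0.5 moi) in presence of compound, 44 h infection period, cells seeded 1,000/well 4 h prior.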
Cycloheximide cs – affects cycloheximide protein synthesis inhibition readout, counter-screen; cell reporter, cycloheximide protein synthesis inhibition counterscreen; max response, %; 300,000 compounds, 12% hits; in the data active = max response mostly above about 13%, no sharp cut-off; inactive = mostly below about 14%; note: read at 38.3 µM for the half of the compounds with a filed dose; 0% is about no effect
Shiga inhibitor – Shiga toxin inhibition; Vero cells, Shiga toxin protein synthesis inhibition reporter; inhibition, % at 38.7 µM; 290,000 compounds, 9.2% hits; AID 2315; in the data active = inhibition mostly above about 28%, no sharp cut-off; inactive = mostly below about 43%; note: 0% is about no effect
Pf growth 96h – P. falciparum growth inhibition at 96 hours. P. falciparum luciferase reporter growth, 96 h. Potency, µM (top dose mostly 28.7 µM), without a hit: at the highest dose activity change, negative = inhibition, usual class: inhibitors. 320,000 compounds, 6.9% hits; note: potency is the fitted concentration of half-maximal effect; % is set by controls: 0 for no effect and ±100 for the full control effect
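Parasite growth measured via integrated firefly luciferase reporter in P. falciparum. Infected erythrocytes at 2% hematocrit, 0.05% parasitemia final were treated 96 hours at 37 C under 5% CO2, and luminescence was read.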
Pf growth 48h – inhibits P. falciparum growth in the first generation, 48 h; P. falciparum luciferase growth in erythrocytes, 48 h; Potency, µM (top dose mostly 28.7 µM), inactives show at the highest dose activity change, negative = inhibition, most hits filed as inhibitors; 310,000 compounds, 5.9% hits; note: potency is the fitted concentration of half-maximal effect; % is set by controls: 0 for no effect and ±100 for the full control effect
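Cell-based growth assay: transgenic P. falciparum expressing firefly luciferase, cultured in red cells within RPMI 1640 containing 0.5% w/v Albumax, 24 mM bicarbonate and gentamycin. A drop in luciferase activity indicates inhibition.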
HCV confirm – HCV inhibition, cherry-pick confirmation; shares compounds with HCV inh; HCVcc-Cre infectious virus cell assay, luciferase, inhibition; Potency, µM (series often up to 41.8 µM), for inactives: top-dose activity, negative = inhibition, most hits filed as inhibitors; 640 compounds, 78% hits; AID 720575; note: potency is the fitted concentration of half-maximal effect; nearly all actives have a fitted effect of over 80% in size
HCV cytotox – host cell cytotoxicity counter-screen for HCV inhibitors; shares compounds with HCV inh; HCV host cell line cytotoxicity counterscreen; Potency, µM (titrated, usually from 41.8 µM), without a hit: top-dose activity change, negative = cytotoxicity, most hits filed as inhibitors; 640 compounds, 22% hits;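 note: potency is the fitted concentration of half-maximal effect; 44 h compound exposure; % is set by controls: 0 for no effect and ±100 for the full control effect; nearly all actives have a fitted effect of over 55% in size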
* hit, by the source's call; ? = inconclusive; · = no result given. Compounds with a hit are over-represented: about 21% of the library has one in this group of screens. Unless noted, calls come from the whole dose curve; as a rule, active = well fitted curve in the direction sought with a large enough effect; inconclusive = small, poorly fitted or top-dose-only effect, or another doubt; inactive = no such curve, though single readings can be large; an effect the other way counts as inactive or inconclusive.

SMILES	HCMV inh	HCV inh	Cycloheximide cs	Shiga inhibitor	Pf growth 96h	Pf growth 48h	HCV confirm	HCV cytotox
O=C(Nc1ccccc1N1CCOCC1)c1cccc(F)c1	9	?	-1	-4	?	-11%	·	·
O=C(OCC12CC3CC(CC(C3)C1)C2)c1ccc(NCc2cc(O)ccc2O)cc1	-77*	1.6µM*	·	·	·	·	4µM*	10µM*
O=C(Nc1cccc(NC(=O)c2ccc(-c3ccc(Br)cc3)o2)c1)c1ccco1	?	6.3µM*	38*	92*	?	9.3µM*	7µM*	17%
CCOC1=C2[C@H](c3ccccc3)N(S(=O)(=O)c3ccccc3)C[C@H]2n2c(=O)n(-c3ccccc3)c(=O)n2C1	-26	·	·	·	·	·	·	·
CSc1cc2c(cc1C(F)(F)F)N(C(=O)Nc1cccnc1)CC2	·	·	-3	-4	·	·	·	·
COc1cc(OC)c(NC(=O)C(=O)CC(=O)c2ccc(C)cc2C)cc1Cl	10	3.5µM*	-8	-10	3.3µM*	?	14µM*	-14%
Cc1cccc(Nc2nc(-c3c(C)nc4ccccn34)cs2)c1	-95*	2.5µM*	0	-19	?	?	14µM*	25µM*
COC(=O)c1ccccc1NC(=O)CSc1nncn1-c1ccccn1	-24	13%	-2	-1	-14%	22%	·	·
CCC[n+]1c(C)sc2c3c(ccc21)CCCC3	·	7.1µM*	-3	-6	4%	?	25µM*	30%
Cn1c(=O)c2c(SCC(=O)Nc3ccc(F)cc3F)nc(C3CCCC3)nc2n(C)c1=O	-11	·	·	·	·	·	·	·
COc1ccc(-c2cn3nc(N4CCC(C(=O)Nc5ccccc5OC)CC4)sc3n2)cc1	0	·	·	·	·	·	·	·
NC(=O)c1cc[n+](CC(=O)c2ccc(NC(=O)c3ccccc3)cc2)cc1	12	4%	13	8	64%	37%	·	·
CCN(CC(=O)N1CCOCC1)S(=O)(=O)c1ccc(Cl)cc1	-31	21%	-5	4	-10%	14%	·	·
Cc1ccc(S(=O)(=O)N2CCC(=O)N(CCOCc3ccc(C(F)(F)F)cc3)CC2)cc1	?	?	7	-2	?	-22%	2.2µM*	?
CC1=C(C(=O)Nc2cccnc2)C(c2ccccc2)n2nc(SCc3ccccc3F)nc2N1 (stereo not given)	4	·	·	·	·	·	·	·
CCOc1ccc(-c2nonc2NC(=O)c2oc3ccc(F)cc3c2C)cc1	-11	·	·	·	·	·	·	·
CCc1nnc(NC(=O)CCC(=O)N2CCN(Cc3ccc(OC)c(F)c3)CC2)s1	-34	?	6	-5	?	9%	·	·
O=C1CN(C(=O)COC(=O)[C@@H]2CCCN2S(=O)(=O)c2ccc(Cl)cc2)c2ccccc2N1	-8	18%	·	·	·	·	·	·
COc1ccc(CCNC(=O)COc2ccc(C)nc2[N+](=O)[O-])cc1	-30	-4%	-2	-16	-4%	19%	·	·
CCOc1ccc(C(=O)N2CCCC2)cc1	-9	17%	7	14	?	16%	·	·
O=C(CCl)Nc1ccc(-c2ccccc2)cc1	81	3.2µM*	-7	-21	13µM*	?	6.3µM*	8.9µM*
CCOc1cc(NC(=S)NCC2CCCO2)c(OCC)cc1NC(=O)c1ccccc1 (stereo not given)	-9	8.9µM*	-3	8	?	?	?	32%
CN(c1ccc([N+](=O)[O-])cc1C(N)=O)C1CCCCC1	-19	-1%	-6	-13	?	7%	·	·
COc1ccc(Cn2ccc3nc(C)c(C(=O)Nc4cc(C)cc(C)c4)cc3c2=O)cc1	-7	·	·	·	·	·	·	·
COc1ccc(-n2cc(-c3ccc(C)cc3)[n+]3c2SCC3)cc1	-102*	?	-8	-9	?	0.59µM*	13µM*	13µM*
SMILES	HCMV inh	HCV inh	Cycloheximide cs	Shiga inhibitor	Pf growth 96h	Pf growth 48h	HCV confirm	HCV cytotox
Cc1ccc(NC(=O)c2cc(CN3CCOCC3)on2)cc1Cl	18	·	·	·	·	·	·	·
COc1ccc(CCNc2ncnc3[nH]ncc23)cc1OC	?	?	8	-9	15µM*	3%	8.9µM*	-21%
CN1CCC(=C2c3ccccc3CCc3sccc32)CC1	·	?	-4	-17	-29%	15µM*	3.1µM*	-23%
COC(=O)c1ccc2c(c1)C(C)(C)C(/C=C/c1ccc(O)cc1)=[N+]2C	-102*	2.2µM*	-10	-26	5.2µM*	?	5µM*	8.9µM*
O=C(Nc1cc(Br)ccc1O)c1cnn2c(C(F)F)cc(C3CC3)nc12	-7	?	-2	-1	-23%	4.1µM*	7µM*	-95%
COc1cc(OC)cc(-c2c(-c3ccc(F)cc3)c3cc(-c4ccc5[nH]ccc5c4)ccc3n2C)c1	-29	3.2µM*	·	·	1.7µM*	5.2µM*	7.9µM*	?
NC(=S)NN=Cc1nccc2ccccc12	-98*	2.8µM*	·	·	·	·	6.3µM*	?
COc1ccc(NC(=O)C2CCCCN2N)cc1OCC(C)C (stereo not given)	99	?	-2	2	·	?	?	38%
CC(C)NC(=O)C1(C)CSCC(=O)N1Cc1cccs1 (stereo not given)	-8	·	·	·	·	·	·	·
CCCn1c(NC(=O)c2cccc(S(=O)(=O)N3CCCC3)c2)nc2ccccc21	-97*	5µM*	-8	0	9.3µM*	?	10µM*	8.9µM*
CCCCNC(=S)NNC(=O)c1sccc1C	12	14%	9	-12	74%	35%	·	·
COc1ccc2[nH]cc(C=O)c2c1	-25	-8%	2	18	190%	14%	·	·
C/C(=N\Nc1ccc2nncn2n1)c1ccccn1	-96*	2µM*	-2	8	?	?	5.6µM*	?
N#C/C(=C\c1cc([N+](=O)[O-])c(N2CCCCC2)cc1N1CCCCC1)c1nn(-c2ccccc2)c(N)c1C#N	29	?	7	-12	?	?	10µM*	40%
O=C(COC(=O)c1ccc(S(=O)(=O)N2CCCCCC2)cc1)NCc1ccc(Cl)cc1	-15	5%	·	·	-25%	-23%	·	·
CN(CCC#N)C(=O)COC(=O)c1cc(Cl)cc(Cl)c1N	-28	11%	-2	-3	30%	-9%	·	·
